40 sequences from the supplement of paper PMC6555819 can be followed below.

In the experiment the test system is THRa homodimer (NR concentration 90 nM). In words: PBM binding z-score (relative to random genomic background probes); higher = stronger binding; sequences stand for … in GC…GCGATTGACAGCGTAGAATGAAGG
In a few lines: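 Probes were double-stranded and carried 34-nt variable regions with direct-repeat seeds, single-nucleotide variants, half-site ablations and random human genomic background sequences, printed on custom Agilent 4×180K protein-binding microarrays. Arrays were incubated 1 h with ligand-free nuclear receptor dimers in PBS pH 7.4, 2% milk, 0.02% Triton X-100, 1 mM DTT, 0.2 mg/mL BSA and 0.4 mg/ml salmon testes DNA. Antibodies against each partner (one per run) detected binding, and scanned fluorescence was regression-normalized. Binding z-scores use the random background probes as reference.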
The sequence CCGACTGGGGAAAAGGTTACCATACTCAGTACGA registered a PBM binding z-score of -0.101.
The figure for CAAACGAGGGCATGAGTTGATAGCAAATGCCGAT is -0.234; for TTACCAAAGTGAGCTGAGGTCGTTGATCCAACTC it is 1.36; for TCGAGTAGGTTAGTGGCATTCAGAATGGCGTCGA it is -0.559.
As for CCAGACAGGTGAGAAGGTAATTCAGCCTCGATTA, the PBM binding z-score came to 0.0221.
The figure for CGTCCAAGGTCAGCAGGTCAGTGTAAGCGACGTG is 2.46.
The figure for GCAGACAGGTGAAACGAAGGTAACTCAGGGTGGC is -0.157; for GCGATTGGGGCATCAGCAGGTTACCATAACTTAA it is 0.429.
The figure for CCTTACGGGTCACTCCGGGTTATAGCATCGGAGT is -0.126; for CCTAGCAGGCCTATCTGGGTCACTCAAGGCTTGA it is 0.219; for ACTCGGAGCACAAAGGTCAGAGCTACGCCAGTGA it is -0.28.
Consider AGAGTGAGGTTAAGATCAGGGAAACAGAATACAT, for which the PBM binding z-score amounted to 1.3.
For CAAACTAGGTCGCGAAAGGTCAAAGTCGAATGAC the value was 1.51; for CAAACTAGGTCTAAGGTCAAAGTCGAGCCAACCA, 4.5.
For GATACAGGGTCAAGGCCAGAGTTCGCGTATTGAT the value was 1.21; for CCTACTAGGCCACGAAAGGTCATTGATTCAGTGA, 1.29; for AGAATGAGGTTAAGATCAGGGACACAGAATACAT, 2.
The figure for TCTTGTAGATCTAGCAGGTTAAGAAAGCCTGAGT is -0.115; for CCGAGTAGGTTATAGGGCATTCAGGCAACGGTGA it is 0.256.
In turn, TAGCCTAGGTCTTTCAGGGGCCAGTATAGAAAGC had a PBM binding z-score of -0.603.
As for CCTGGTAGGTCAATGGTCAGCTAAAGCAGCTCGC, the PBM binding z-score is 0.243.
For CCTACTGTGCCAAGGTCATTGATCAGTCAAAGCA the value was 3.43; for TCTCGTTGGTCAAAGGTCACACACTCGAAATGCG, 2.63.
For the sequence TAGCCTAGGTCATTGGGCCACTATAGTACGCATC, the PBM binding z-score stood at 1.3.
For TAGCCTAGGTCATTCAGTGGCCAGTATAGAAAGC the value was 0.351.
The figure for TGAATGAGGTTATAAGATGAGGGAACGTTGCAAA is 0.282; for CAAACTAGGCCAAAGGTCAAAGTCGAGCCAACCA it is 0.417.
Consider GCAGGCAGGTGAAACGCAGGTAACTCAGGGTGGC, for which the PBM binding z-score is -0.371.
The figure for CTCGAAAGGTCGGTTGAGGTTAGTATACGGATAA is 0.58; for CCAACTAGGTCAAGGACAGTGAATCTCCGCACGC it is 2.22.
The figure for CCGACTGGGGCATAAAGGTTACCATACCATCCGG is -0.376; for ACTAGTTGGTCAGCTGAGGTCAGACACAATTCGG it is 3.42.
For AGTCAAAGTTCATCTAGGTACCGTAAGATATGCT the value was -0.565; for CCGACAGGGGCAAAGGTTACCATACTCAGTACGA, -0.142.
The sequence CCTATTGGGCCATTCAGAGGTCATTGATCATATG displayed a PBM binding z-score of 1.54.
In the case of CCTATTAGTTGACCCTAAGGGCAACCGAAGCTCG, the PBM binding z-score was found to be 3.25.
On to AGTCAAAGTTCCCTAGGTAACGTAAGATTCAGCT, for which the PBM binding z-score is -0.151.
The figure for TGTAGCAGGCCAGAGGGTCACTCAAGAGGTACGG is -0.464.
For TAGCCTTGGTCAGATCGGGCCAGTATACGCTATA the value was -0.783; for ATCCCTAGGTAAAGTTCAGTGAAAGATCGATAGA, 0.22.
